PKM2 act – qHTS Assay for Activators of Human Muscle isoform 2 Pyruvate Kinase | purified PKM2, Kinase-Glo ATP luminescence, activation; response scale: 0% is enzyme alone, no compound | Potency, µM (highest dose often 57.5 µM), without a hit: at the highest dose activation, most hits filed as activators | actives 0.34% (n = 260,000) | AID 1631, 2009; note: % is set by controls: 0 for no effect and ±100 for the full control effect; nearly all actives have a fitted effect of over 55% in size
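Kinase-Glo luminescence reports ATP generated from ADP (0.1 mM) and PEP (0.5 mM) by purified hPK-M2 after 1 h at room temperature, pH 7.2 imidazole buffer; intermediate enzyme activity allows detecting inhibitors and activators.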
GLS inhibitor – qHTS for Inhibitors of Glutaminase (GLS). GLS enzymatic activity, qHTS titration. Potency, µM (top dose mostly 45.5 µM), inactives show at the top dose activity change, negative = inhibition, actives largely listed as inhibitors. actives 0.21% (n = 410,000). AID 624170, 2012; note: % is set by controls: 0 for no effect and ±100 for the full control effect
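Read-out is an Amplex red fluorescence increase coupled through glutamate oxidase and HRP, measured before and after 30 min room-temperature incubation. hKGA is in 45 mM KH2PO4 (pH 8.2) with 0.02% Tween-20; glutamine added as 1mM solution.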
KAT2A inh – qHTS Assay for Inhibitors of GCN5L2; AID 504327, 2011; actives 0.21% (n = 390,000); Potency, µM (highest dose often 58.9 µM), for the others: top-dose activity change, negative = inhibition, usual class: inhibitors; GCN5L2 HAT assay, ThioGlo1 CoA-SH fluorescence; Histone acetyltransferase KAT2A (Homo sapiens), Q92830; note: % is set by controls: 0 for no effect and ±100 for the full control effect
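GCN5L2 (20 nM) in 50mM HEPES pH 7.5, 0.1mM EDTA, 0.01% Tween-20 preincubated 15 min with compounds at room temperature. Reaction started with H3(1-25) 75uM, acetyl-CoA 70uM, ThioGlo1 50uM; CoA-thiol fluorescence (Ex340/Em540) read at 0 and 20 min.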
VDR inhibitor – Inhibitors of the vitamin D receptor (VDR): qHTS; Vitamin D3 receptor (Homo sapiens), P11473; VDR-SRC2-3 peptide fluorescence polarization, 2 h; Potency, µM, for the others: max response, negative = inhibition, hits mostly inhibitors; actives 0.93% (n = 400,000); AID 504847, 2011; note: % is set by controls: 0 for no effect and ±100 for the full control effect
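Inhibition of the VDR/SRC2-3 peptide interaction is quantified by fluorescence polarization. Compounds (23 nl, pintool) incubate with the reagents for 2 hours at ambient room temperature.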
Mito fusion act – qHTS Assay for Small Molecule Inhibitors of Mitochondrial Division or Activators of Mitochondrial Fusion | S. cerevisiae fusion-defective mutant growth rescue, CellTiterGlo 48 h | Potency, µM (series often up to 46.1 µM), without a hit: top-dose growth rescue (activation), hits mostly activators | actives 0.23% (n = 320,000) | AID 485298, 2010; note: % of control where 0% means no effect; nearly all actives have a fitted effect of over 45% in size
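S. cerevisiae fusion-defective temperature-sensitive mutants (e.g. fzo1-1, mgm1-5) grown 48 h at 37C in YPEG (ethanol/glycerol non-fermentable) medium with 23 nl compound per well; growth rescue read as CellTiterGlo luminescence.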
PLK1 PBD block – qHTS for Inhibitors of PLK1-PDB (polo-like kinase 1 - polo-box domain): Primary Screen. Potency, µM, inactives show max response, negative = inhibition, usual class: inhibitors. Serine/threonine-protein kinase PLK1 (Homo sapiens), P53350. AID 720504, 2013. actives 2.8% (n = 360,000). Plk1 PBD binding of FITC phosphopeptide, fluorescence polarization; note: series mostly up to about 57 µM; % is set by controls: 0 for no effect and ±100 for the full control effect; nearly all actives have a fitted effect of over 65% in size
Numbers without * were called inactive; ? = inconclusive; . = no result given; ! = a repeat was not active; [ ] = dose if it differs, or a comment. Compounds with a hit are over-represented: about 3.4% of the library has one in this group of screens. Calls come from the whole dose curve; as a rule, active = well fitted curve in the direction sought with a large enough effect; inconclusive = small, poorly fitted or top-dose-only effect, or another doubt; inactive = no such curve, though single readings can be large; an effect the other way counts as inactive or inconclusive. Potency is the fitted concentration of half-maximal effect.

SMILES	PKM2 act	GLS inhibitor	KAT2A inh	VDR inhibitor	Mito fusion act	PLK1 PBD block
CCSC1=C(C#N)C2(CCCC2)C(C#N)=C(N)N1	14.2%	?	-2.9%	-27.6%	20.8%	2.99µM*
CN(C)CCCNC(=O)N1c2ccccc2C=Cc2ccccc21	0.3%	-3.3%	-1.8%	?	0.2%	26.7µM*
COc1cccc(CNC(=O)[C@@H]2CCCN2C(=O)[C@@H]2CCCN2C(=O)c2cccc(OC)c2)c1	.	-1.5%	.	.	.	1.5%
COCc1cc(N2CCCCC2)nc(-c2ccccc2)n1	.	0.0%	-16.1%	?	-1.9%	26.7µM*
O=P(c1ccccc1)(c1ccccc1)c1nc(-c2ccc(Cl)cc2)oc1N1CCOCC1	-3.4%	-16.5%	-7.7%	?	10.1%	23.8µM*!
COCCNC(=O)C1(CC(C)C)C=CCN1C(=O)c1ccccc1 (stereo not drawn)	0.6%	.	.	.	.	.
CCOc1ccccc1-c1ccc(C(=O)O)o1	.	.	-8.6%[135 µM]	?	.	.
NC(C(=O)O)c1cc(O)c(Cl)c(O)c1 (stereo not drawn)	.	.	31.6µM*	2.2%	.	.
O=C(N/N=C/c1cnc(N2CCCCC2)s1)c1ccc(Cl)cc1	-0.5%	17.2%	0.3%	-5.5%	4.4%	29.9µM*
CCc1ccc(NC(=O)c2cnn3c(C(F)F)cc(C)nc23)cc1	2.1%	0.0%	-7.4%	-5.5%	8.0%	-9.4%
COC(=O)C[C@H]1CC[C@@H](NS(=O)(=O)c2ccc(C)cc2)[C@@H](CO)O1	.	.	.	.	.	3.2%
O=C(O)c1ccc(S(=O)(=O)/N=C2\C=C(Nc3ccccc3F)C(=O)c3ccccc32)cc1	-4.4%	5.0%	-9.5%	31.6µM*	-60.6%	29.9µM*
CCCOc1ccc(/C=C/C(=O)Nc2sc(C)c(C)c2C(=O)OCC)cc1OC	.	-20.1%	?	15.8µM*	.	.
CC(=O)Nc1ccc(SCCN2CCN(CCc3ccccc3)CCC2=O)cc1	.	.	.	17.8µM*	.	.
COC(=O)C(CSCc1ccccc1)NC(=O)CSc1nc(C)cc(=O)[nH]1 (stereo not drawn)	-7.3%	0.9%	-9.8%	15.4%	-7.9%	26.7µM*
Oc1c(Br)cc(/C=N/n2c(-c3ccccc3)n[nH]c2=S)c(O)c1Br	-4.4%[11.5 µM]	-0.5%	-4.5%	?	-3.4%	6.7µM*
CCN1CCc2nc(N)sc2C1	-5.4%	30.2%	-0.2%	89.1µM*	-3.4%	4.23µM*
CCCOC(=O)c1cc(-c2ccc(C=O)o2)ccc1Cl	0.2%	16.7%	-5.5%	-25.0%	3.0%	-6.2%
Cc1ccccc1C(=O)Nc1scc(-c2ccc(Br)cc2)c1C(=O)O	.	9.7%	.	-1.2%	.	21.2µM*
CCN(CC)C(=O)C1=C(C)N(Cc2ccc(C(C)(C)C)cc2)C(=O)C(CC(=O)NCCCCc2ccccc2)C1 (stereo not drawn)	.	-0.1%	.	.	.	-6.1%
COc1ccc(CN2CC(C(=O)N3CC(C)CC(C)C3)CC2=O)cc1 (stereo not drawn)	.	1.0%	-1.3%	-9.0%	-9.8%	26.7µM*
CSc1nc2ccccc2n1CC(=O)Nc1ccccc1	-2.7%	-3.4%	-3.5%	1.1%	0.7%	1.5%
CCOC(=O)c1[nH]c(C)c(CCC(=O)N2CCN(c3ccc(Cl)cc3)CC2)c1C	.	-0.4%	-6.4%	-4.6%	.	.
CCOc1ccccc1NC(=O)CSc1nc(=O)n(CCN2CCOCC2)c2c1CCCC2	.	-15.4%	-11.4%	0.9%	-3.4%	-2.9%
Clc1ncc(C#Cc2ccccc2)c2ncncc12	.	.	.	28.2µM*	.	.
CCOC(=O)c1c(C)[nH]c(C(=O)/C(C#N)=C/c2ccc(OCC)cc2)c1C	-3.9%	-2.7%	-4.0%	-26.2%	8.4%	-23.4%
